Nine compounds from PubChem BioAssay (NCI) can be followed below.

The panel holds about 79,000 compounds, 15% with a hit somewhere; the sample as a whole holds those more often. A number with no mark means an inactive call. The source made the active and inactive calls. Rule as the data show it: active = growth inhibition above about 70%; inactive = the rest.

A short description of assay [1]: NCI Yeast Anticancer Drug Screen. Data for the rad50 strain (AID 155).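 Also: 0% = growth of vehicle-only cultures of the same strain.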 The settings on record: S. cerevisiae rad50 strain growth inhibition, active compounds read high. In outline: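 A DNA repair-deficient yeast mutant serves as the test organism; compound-induced growth inhibition is calculated against vehicle-treated cells.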
Assay [2] in a line: NCI Yeast Anticancer Drug Screen. Data for the mec2-1 strain (AID 157). The settings on record: S. cerevisiae mec2-1 strain, active compounds read high. The gist of the method:
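Yeast mec2-1 mutant treated with compound. Readout: growth inhibition vs vehicle controls.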

Assay [3] can be described thus: NCI Yeast Anticancer Drug Screen. Data for the sgs1 mgt1 strain (AID 161).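 Also: 0% = growth of cultures given vehicle only.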 Conditions: S. cerevisiae sgs1 mgt1 strain, active compounds read high. In outline:
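Genetically altered yeast, compound exposure, growth inhibition relative to vehicle.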

A short description of assay [4]: NCI Yeast Anticancer Drug Screen. Data for the cln2 rad14 strain (AID 165).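 Also: 0% = growth equal to vehicle treated cultures.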 The settings on record: S. cerevisiae cln2 rad14 strain, active compounds read high. In outline: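 cln2 rad14 yeast strain; compound exposure; growth inhibition read vs vehicle controls.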
The nature of assay [5]: NCI Yeast Anticancer Drug Screen. Data for the bub3 strain (AID 167). Conditions: S. cerevisiae bub3 mutant strain, active compounds read high. In outline: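 Inhibition values come from growth of compound-treated mutant yeast normalised to vehicle-treated controls.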
The nature of assay [6]: NCI Yeast Anticancer Drug Screen. Data for the mlh1 rad18 strain (AID 175). Conditions: S. cerevisiae mlh1 rad18 strain growth inhibition, active compounds read high. The gist of the method:
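Yeast w/ defined DNA-repair lesions; compound exposure; growth vs vehicle controls → % inhibition.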

Setting [7] is: at 5.0 µM (retest, dose inferred, filed as 0.5).
Setting [8] is: at 50.0 µM (retest, dose inferred, filed as 5.0).

On to `COc1ccc(CC2C(=O)NC(C)C(=O)N(C)C3C(=O)N(C)C(Cc4ccc(O)c(c4)Oc4ccc(cc4)C3O)C(=O)NC(C)C(=O)NC(C)C(=O)N2C)cc1` (configuration not stated) (tested in a mixture with another compound), for which the growth inhibition in assay [1] (setting [7]) is 31%; in assay [1] (setting [8]), 99% (active); in assay [1] (at 50.0 µM), 83.2% (active); in assay [2] (setting [7]), 28%; in assay [2] (setting [8]), 100% (active); in assay [2] (at 50.0 µM), 78% (active). Moreover, the growth inhibition is 37% in assay [3] (setting [7]); 99% (active) in assay [3] (setting [8]); 86.3% (active) in assay [3] (at 50.0 µM); 41% in assay [4] (setting [7]); 98% (active) in assay [4] (setting [8]); 78.5% (active) in assay [4] (at 50.0 µM). For the same compound, the growth inhibition in assay [5] (setting [7]) was 34%; in assay [5] (setting [8]) it was 99% (active); in assay [5] (at 50.0 µM), 83.3% (active); in assay [6] (setting [7]), 32%; in assay [6] (setting [8]), 98% (active); in assay [6] (at 50.0 µM) it was 69.3%.

Take `c1cs[c]([Hg][c]2cccs2)c1`: the growth inhibition in assay [1] (setting [7]) was 99% (active); in assay [1] (setting [8]), 98% (active); in assay [1] (at 50.0 µM), 99.7% (active); in assay [2] (setting [7]), 99% (active); in assay [2] (setting [8]), 76% (active); in assay [2] (at 50.0 µM), 99.5% (active). Further, the growth inhibition in assay [3] (setting [7]) was 100% (active); in assay [3] (setting [8]) it was 97% (active); in assay [3] (at 50.0 µM) it was 99.6% (active); in assay [4] (setting [7]), 97% (active); in assay [4] (setting [8]), 97% (active); in assay [4] (at 50.0 µM) it was 98% (active). Also, the growth inhibition was 100% (active) in assay [5] (setting [7]); 98% (active) in assay [5] (setting [8]); 99.5% (active) in assay [5] (at 50.0 µM); 99% (active) in assay [6] (setting [7]); 95% (active) in assay [6] (setting [8]); 99.5% (active) in assay [6] (at 50.0 µM).

With `CCCCCCCCCCCCCCCC[N+](C)(C)CCOS(C)(=O)=O`, the growth inhibition in assay [1] (setting [7]) was 99% (active); in assay [1] (setting [8]), 98% (active); in assay [1] (at 50.0 µM) it was 91.2% (active); in assay [2] (setting [7]), 99% (active); in assay [2] (setting [8]), 99% (active); in assay [2] (at 50.0 µM), 90.4% (active). Moreover, the growth inhibition was 99% (active) in assay [3] (setting [7]); 99% (active) in assay [3] (setting [8]); 90.3% (active) in assay [3] (at 50.0 µM); 93% (active) in assay [4] (setting [7]); 99% (active) in assay [4] (setting [8]); 86.5% (active) in assay [4] (at 50.0 µM). The growth inhibition is 99% (active) in assay [5] (setting [7]); 99% (active) in assay [5] (setting [8]); 92.4% (active) in assay [5] (at 50.0 µM); 98% (active) in assay [6] (setting [7]); 98% (active) in assay [6] (setting [8]); 92.3% (active) in assay [6] (at 50.0 µM).

Consider `S=P(Nc1ccc(Cl)cc1)(Nc1ccc(Cl)cc1)c1ccccc1`, for which the growth inhibition in assay [1] (setting [7]) was 45%; in assay [1] (setting [8]), 90% (active); in assay [1] (at 50.0 µM) it was 97.8% (active); in assay [2] (setting [7]) it was 20%; in assay [2] (setting [8]) it was 33%; in assay [2] (at 50.0 µM) it was 99.2% (active). For the same compound, the growth inhibition in assay [3] (setting [7]) was 18%; in assay [3] (setting [8]), 65%; in assay [3] (at 50.0 µM), 97.1% (active); in assay [4] (setting [7]) it was 37%; in assay [4] (setting [8]), 89% (active); in assay [4] (at 50.0 µM) it was 95.6% (active). The growth inhibition is 38% in assay [5] (setting [7]); 86% (active) in assay [5] (setting [8]); 99.1% (active) in assay [5] (at 50.0 µM); 53% in assay [6] (setting [7]); 95% (active) in assay [6] (setting [8]); 99% (active) in assay [6] (at 50.0 µM).

For the compound `COC12c3c(C)cc(O)c4c(=O)occ(c34)C(=O)C1C13COC(=O)c4c(O)cc(C)c(c41)C(=O)C2C3OC(C)=O` (configuration not stated), the growth inhibition in assay [1] (setting [7]) was 45%; in assay [1] (setting [8]) it was 99% (active); in assay [1] (at 50.0 µM), 91.4% (active); in assay [2] (setting [7]) it was 32%; in assay [2] (setting [8]) it was 100% (active); in assay [2] (at 50.0 µM), 93% (active). Moreover, the growth inhibition in assay [3] (setting [7]) is 69%; in assay [3] (setting [8]), 99% (active); in assay [3] (at 50.0 µM) it was 92.7% (active); in assay [4] (setting [7]) it was 63%; in assay [4] (setting [8]), 100% (active); in assay [4] (at 50.0 µM) it was 91.9% (active). Further, the growth inhibition in assay [5] (setting [7]) was 71% (active); in assay [5] (setting [8]), 100% (active); in assay [5] (at 50.0 µM), 91.1% (active); in assay [6] (setting [7]), 36%; in assay [6] (setting [8]) it was 99% (active); in assay [6] (at 50.0 µM) it was 91.9% (active).

On to `CCCCCCCCN1CCN(CCCCCCCC)C2CCCCC21` (configuration not stated) (tested in a mixture with another compound), for which the growth inhibition in assay [1] (setting [7]) is 12%; in assay [1] (setting [8]), 95% (active); in assay [1] (at 50.0 µM), 67.2%; in assay [2] (setting [7]), 4%; in assay [2] (setting [8]), 96% (active); in assay [2] (at 50.0 µM), 44.1%. Besides, the growth inhibition was 25% in assay [3] (setting [7]); 94% (active) in assay [3] (setting [8]); 70.2% (active) in assay [3] (at 50.0 µM); 8% in assay [4] (setting [7]); 71% (active) in assay [4] (setting [8]); 56% in assay [4] (at 50.0 µM). Besides, the growth inhibition in assay [5] (setting [7]) was 20%; in assay [5] (setting [8]), 99% (active); in assay [5] (at 50.0 µM), 71.5% (active); in assay [6] (setting [7]) it was 18%; in assay [6] (setting [8]) it was 96% (active); in assay [6] (at 50.0 µM), 77% (active).

As to `C#CC(/C=C/Cl)(CC)OC(N)=O` (configuration not stated), the growth inhibition in assay [1] (setting [7]) was 3%; in assay [1] (setting [8]) it was 13%; in assay [1] (at 50.0 µM) it was 1.8%; in assay [2] (setting [7]), 4%; in assay [2] (setting [8]), 5%; in assay [2] (at 50.0 µM), 11.6%. Further, the growth inhibition was 3% in assay [3] (setting [7]); 5% in assay [3] (setting [8]); -2% in assay [3] (at 50.0 µM); 6% in assay [4] (setting [7]); -7% in assay [4] (setting [8]); 75.8% (active) in assay [4] (at 50.0 µM). For the same compound, the growth inhibition in assay [5] (setting [7]) is 0%; in assay [5] (setting [8]) it was 43%; in assay [5] (at 50.0 µM), 55.9%; in assay [6] (setting [7]), 9%; in assay [6] (setting [8]), 16%; in assay [6] (at 50.0 µM), 31.2%.

As for `C[N+](C)(C)CC1CCCc2ccccc2C1=O` (configuration not stated), the growth inhibition in assay [1] (setting [7]) is 22%; in assay [1] (setting [8]), 90% (active); in assay [1] (at 50.0 µM) it was 88% (active); in assay [2] (setting [7]) it was 20%; in assay [2] (setting [8]), 97% (active); in assay [2] (at 50.0 µM), 85.9% (active). The growth inhibition in assay [3] (setting [7]) is 17%; in assay [3] (setting [8]) it was 88% (active); in assay [3] (at 50.0 µM) it was 91.3% (active); in assay [4] (setting [7]) it was 6%; in assay [4] (setting [8]), 43%; in assay [4] (at 50.0 µM), 81% (active). Besides, the growth inhibition in assay [5] (setting [7]) is 32%; in assay [5] (setting [8]), 99% (active); in assay [5] (at 50.0 µM), 88.1% (active); in assay [6] (setting [7]), 30%; in assay [6] (setting [8]), 98% (active); in assay [6] (at 50.0 µM), 90.5% (active).

`Cc1ccc([NH-])cc1C.Cc1ccc([NH-])cc1C.[Cl][Pt+2][Cl]`: the growth inhibition is 4% in assay [1] (setting [7]); 21% in assay [1] (setting [8]); 34.2% in assay [1] (at 50.0 µM); -1% in assay [2] (setting [7]); 9% in assay [2] (setting [8]); 19.8% in assay [2] (at 50.0 µM). The growth inhibition was 5% in assay [3] (setting [7]); 58% in assay [3] (setting [8]); 62.5% in assay [3] (at 50.0 µM); -8% in assay [4] (setting [7]); 12% in assay [4] (setting [8]); -32.4% in assay [4] (at 50.0 µM). In addition, the growth inhibition in assay [5] (setting [7]) is -8%; in assay [5] (setting [8]), 4%; in assay [5] (at 50.0 µM), 10.8%; in assay [6] (setting [7]), 6%; in assay [6] (setting [8]) it was 49%; in assay [6] (at 50.0 µM), 81.5% (active).
